Some test systems named below: AXL; BLK; BMPR1A; BMPR1B; BMPR2; BMX; BRAF; BRSK1; BRSK2; BTK; BUB1; CAMK1B; CAMK1D; CAMK1G; CAMK1; CAMK2A; CAMK2B; CAMK2D.
What all share (settings): concentration: 1 μM, replicates: in singlicate; n = 1
A further assay deals with T1, BIKE.
T1 construct: gene BMP2K

The test system of the next assay is T2, BRK.
T2 construct: gene PTK6
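Note: KINOMEscan kinase panel screen.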

For the compound `COc1cccc(-n2cnc3c(N)ncnc32)c1` [SKF-97416], the “%Inh” value with AXL is 0%; in the assay with BIKE, 0%; in the assay on BLK, 0%; in the assay with BMPR1A it was 17%; in the assay on BMPR1B, 24%; in the assay with BMPR2, 57%. The “%Inh” value stood at 0% in the assay with BMX; 18% in the assay with BRAF; 0% with BRK; 16% in the assay with BRSK1; 6% in the assay with BRSK2; 0% in the assay on BTK. For the same compound, the “%Inh” value in the assay with BUB1 is given as 57%; with CAMK1B, 20%; in the assay with CAMK1D it was 11%; with CAMK1G it was 0%; with CAMK1, 16%; in the assay with CAMK2A it was 0%. Moreover, the entries for the “%Inh” value with CAMK2B and in the assay with CAMK2D were 0% and 12%, respectively.

Take `CCCNC(=O)Nc1ccc(Oc2ncnc3ccn(C)c23)cc1`: the “%Inh” value is on record as 0% in the assay with AXL; 0% in the assay with BIKE; 14% in the assay with BLK; 10% in the assay on BMPR1A; 0% in the assay on BMPR1B; 16% in the assay with BMPR2. The “%Inh” value with BMX is reported as 0%; in the assay on BRAF, 0%; with BRK, 0%; with BRSK1, 0%; in the assay on BRSK2, 8%; in the assay on BTK, 0%. The “%Inh” value is reported as 0% in the assay on BUB1; 0% in the assay with CAMK1B; 0% in the assay on CAMK1D; 19% with CAMK1G; 13% in the assay on CAMK1; 0% in the assay with CAMK2A. Further, the “%Inh” value with CAMK2B was found to be 1%; in the assay on CAMK2D, 11%.

Take `COc1ccc(Nc2nccc(N3CCC(NS(=O)(=O)c4ccc(NC(C)=O)cc4)C3)n2)cc1` (stereo not drawn) [GSK1379729]: the “%Inh” value came out at 23% in the assay on AXL; 18% in the assay on BIKE; 26% in the assay with BLK; 21% in the assay on BMPR1A; 3% in the assay on BMPR1B; 0% in the assay on BMPR2. For the same compound, the “%Inh” value in the assay on BMX is 12%; in the assay with BRAF, 16%; with BRK, 18%; in the assay on BRSK1 it was 2%; in the assay with BRSK2 it was 0%; in the assay on BTK it was 26%. Further, the “%Inh” value in the assay with BUB1 worked out at 37%; with CAMK1B, 31%; in the assay with CAMK1D, 19%; in the assay with CAMK1G, 0%; in the assay on CAMK1 it was 18%; in the assay on CAMK2A, 0%. Moreover, the “%Inh” value in the assay on CAMK2B and in the assay with CAMK2D was 0% each time.

Turning to `COc1cc(Nc2ccnc3ccc(C(F)(F)F)cc23)cc(OC)c1OC` [GW577382], the “%Inh” value is 12% with AXL; 0% in the assay with BIKE; 34% with BLK; 0% in the assay with BMPR1A; 22% with BMPR1B; 22% with BMPR2. Moreover, the “%Inh” value was 16% in the assay with BMX; 8% with BRAF; 8% with BRK; 0% in the assay on BRSK1; 10% in the assay with BRSK2; 35% in the assay with BTK. Also, the “%Inh” value turned out to be 23% in the assay with BUB1; 38% with CAMK1B; 14% in the assay with CAMK1D; 1% with CAMK1G; 17% with CAMK1; 0% in the assay on CAMK2A. Also, the “%Inh” value stood at 0% with CAMK2B and 5% in the assay with CAMK2D.

On to `Nc1n[nH]c2ncc(-c3ccccc3)cc12` [SB-517081], for which the “%Inh” value was 0% with AXL; 17% with BIKE; 13% in the assay with BLK; 2% in the assay with BMPR1A; 0% in the assay with BMPR1B; 34% in the assay on BMPR2. The “%Inh” value is 0% with BMX; 0% in the assay with BRAF; 24% in the assay on BRK; 0% in the assay with BRSK1; 0% in the assay on BRSK2; 0% in the assay on BTK. In addition, the “%Inh” value was determined as 34% in the assay with BUB1; 58% with CAMK1B; 40% with CAMK1D; 17% in the assay with CAMK1G; 18% in the assay with CAMK1; 0% with CAMK2A. Moreover, the “%Inh” value with CAMK2B is given as 0%; in the assay with CAMK2D it was 11%.

As for `COc1ccc(-n2cnc3c(N)ncnc32)cc1` [SKF-97236], the “%Inh” value in the assay with AXL was 22%; with BIKE it was 55%; with BLK, 16%; with BMPR1A it was 34%; in the assay with BMPR1B it was 0%; in the assay on BMPR2, 0%. In addition, the “%Inh” value is 0% in the assay on BMX; 5% in the assay with BRAF; 0% in the assay with BRK; 2% with BRSK1; 14% in the assay on BRSK2; 8% in the assay with BTK. Moreover, the “%Inh” value in the assay with BUB1 is reported as 4%; with CAMK1B, 25%; in the assay with CAMK1D, 10%; in the assay on CAMK1G it was 0%; in the assay on CAMK1, 5%; in the assay on CAMK2A it was 0%. Besides, the “%Inh” value in the assay on CAMK2B and in the assay with CAMK2D was 0% each time.

As to `CN1C(=O)C(Nc2ccccc2)=C(c2ccccc2)C1=O` [SB-300079], the “%Inh” value turned out to be 0% with AXL; 0% with BIKE; 23% in the assay with BLK; 12% with BMPR1A; 0% with BMPR1B; 14% with BMPR2. Also, the “%Inh” value is listed as 0% in the assay with BMX; 9% in the assay with BRAF; 0% in the assay with BRK; 0% in the assay on BRSK1; 0% in the assay on BRSK2; 0% in the assay on BTK. Also, the “%Inh” value with BUB1 came out at 32%; with CAMK1B, 0%; in the assay with CAMK1D, 0%; in the assay with CAMK1G, 0%; in the assay on CAMK1, 0%; in the assay on CAMK2A it was 0%. The “%Inh” value in the assay on CAMK2B and with CAMK2D was 0% in each case.

For `Cc1c(Cn2c(C)nn3c(=O)cc(N4CCO[C@H](C)C4)nc23)cccc1C(F)(F)F` [GSK2373690], the “%Inh” value was 0% with AXL; 31% in the assay with BIKE; 10% in the assay on BLK; 15% with BMPR1A; 0% with BMPR1B; 0% with BMPR2. Besides, the “%Inh” value in the assay on BMX is listed as 21%; with BRAF, 0%; in the assay with BRK, 32%; in the assay with BRSK1, 7%; in the assay on BRSK2 it was 0%; in the assay with BTK, 0%. The “%Inh” value was determined as 0% in the assay on BUB1; 0% in the assay with CAMK1B; 7% with CAMK1D; 0% in the assay on CAMK1G; 7% in the assay with CAMK1; 0% in the assay on CAMK2A. Moreover, the “%Inh” value with CAMK2B and in the assay on CAMK2D was 0% each time.

With `Nc1nc(N)c2nc(-c3ccccc3)[nH]c2n1` [SKF-12778], the “%Inh” value with AXL is given as 19%; with BIKE, 3%; in the assay on BLK, 0%; in the assay with BMPR1A, 0%; in the assay on BMPR1B it was 0%; in the assay with BMPR2, 7%. Moreover, the “%Inh” value with BMX turned out to be 0%; with BRAF, 1%; in the assay with BRK it was 16%; in the assay on BRSK1, 0%; in the assay with BRSK2 it was 0%; in the assay with BTK it was 0%. In addition, the “%Inh” value turned out to be 23% in the assay with BUB1; 18% with CAMK1B; 0% in the assay with CAMK1D; 0% in the assay on CAMK1G; 0% in the assay with CAMK1; 0% in the assay with CAMK2A. Moreover, the “%Inh” value in the assay on CAMK2B and with CAMK2D was 0% each time.

For the compound `CCn1c(-c2nonc2N)nc2ccccc21` [SB-693162/GW549034], the “%Inh” value in the assay on AXL amounted to 25%; in the assay on BIKE it was 6%; in the assay with BLK it was 21%; in the assay on BMPR1A, 0%; in the assay with BMPR1B, 34%; with BMPR2, 40%. In addition, the “%Inh” value was determined as 0% in the assay on BMX; 15% in the assay with BRAF; 0% with BRK; 46% in the assay with BRSK1; 4% with BRSK2; 29% in the assay on BTK. Besides, the “%Inh” value in the assay on BUB1 amounted to 0%; in the assay on CAMK1B, 8%; in the assay with CAMK1D, 20%; in the assay with CAMK1G, 0%; with CAMK1, 17%; with CAMK2A it was 5%. For the same compound, the “%Inh” value in the assay on CAMK2B and in the assay with CAMK2D was 0% throughout.

Take `O=C(Nc1n[nH]c2nc(-c3ccccc3)c(Cl)cc12)C1CC1` [SB-734909]: the “%Inh” value turned out to be 0% in the assay on AXL; 21% with BIKE; 0% with BLK; 9% in the assay on BMPR1A; 27% in the assay on BMPR1B; 0% in the assay with BMPR2. The “%Inh” value in the assay with BMX came to 1%; in the assay with BRAF, 62%; with BRK, 0%; in the assay on BRSK1 it was 70%; in the assay on BRSK2, 51%; with BTK, 0%. In addition, the “%Inh” value with BUB1, in the assay with CAMK1B, in the assay on CAMK1D, with CAMK1G, in the assay with CAMK1 and with CAMK2A was 0% throughout. The “%Inh” value with CAMK2B and in the assay with CAMK2D was 0% throughout.

`COC(=O)c1c(-c2ccccc2)c2cc(Br)ccc2c(=O)n1Cc1ccc(NC(=O)CCC(=O)O)cc1`: the “%Inh” value with AXL was found to be 0%; with BIKE, 0%; with BLK it was 4%; with BMPR1A, 0%; with BMPR1B it was 6%; in the assay with BMPR2, 7%. Besides, the “%Inh” value was found to be 2% in the assay with BMX; 42% in the assay with BRAF; 0% in the assay on BRK; 0% in the assay on BRSK1; 0% in the assay on BRSK2; 38% with BTK. In addition, the “%Inh” value worked out at 20% in the assay on BUB1; 38% with CAMK1B; 12% in the assay on CAMK1D; 9% with CAMK1G; 12% in the assay on CAMK1; 0% with CAMK2A. For the same compound, the “%Inh” value with CAMK2B worked out at 0%; in the assay with CAMK2D it was 3%.

On to `Cc1cccc(-c2cc(-c3c[nH]nc3-c3ccccn3)ccn2)c1` [GW679395], for which the “%Inh” value in the assay with AXL is 0%; in the assay on BIKE it was 0%; in the assay on BLK, 32%; with BMPR1A, 0%; in the assay with BMPR1B, 2%; with BMPR2 it was 1%. Moreover, the “%Inh” value in the assay with BMX was 0%; in the assay on BRAF, 8%; in the assay with BRK, 4%; in the assay on BRSK1 it was 0%; in the assay with BRSK2, 0%; with BTK, 0%. For the same compound, the “%Inh” value came out at 28% in the assay on BUB1; 5% in the assay with CAMK1B; 10% with CAMK1D; 0% in the assay on CAMK1G; 7% in the assay on CAMK1; 0% in the assay on CAMK2A. For the same compound, the “%Inh” value came out at 0% in the assay with CAMK2B and 5% in the assay on CAMK2D.

For the compound `CCC(=O)c1c(-c2ccccc2)c2cc(Cl)ccc2c(=O)n1Cc1cc(S(C)(=O)=O)n(CC(N)=O)n1`, the “%Inh” value in the assay with AXL is recorded as 2%; with BIKE, 0%; in the assay with BLK, 5%; in the assay with BMPR1A, 0%; in the assay with BMPR1B it was 0%; in the assay with BMPR2, 0%. Moreover, the “%Inh” value with BMX was 16%; with BRAF it was 0%; with BRK it was 0%; with BRSK1 it was 0%; in the assay with BRSK2, 0%; in the assay with BTK, 0%. Further, the “%Inh” value turned out to be 0% in the assay on BUB1; 0% with CAMK1B; 21% in the assay on CAMK1D; 0% with CAMK1G; 3% in the assay on CAMK1; 0% in the assay on CAMK2A. For the same compound, the “%Inh” value with CAMK2B and in the assay on CAMK2D was 0% throughout.

Turning to `CCS(=O)(=O)c1ccc(OC)c(Nc2ncc(-c3ccc(F)cc3)o2)c1.Cl` [GW591947], the “%Inh” value is recorded as 0% in the assay with AXL; 22% in the assay on BIKE; 41% with BLK; 14% in the assay on BMPR1A; 0% with BMPR1B; 0% with BMPR2. Moreover, the “%Inh” value in the assay with BMX, with BRAF, in the assay on BRK, in the assay on BRSK1, with BRSK2 and with BTK was 0% in each case. In addition, the “%Inh” value with BUB1 is on record as 8%; in the assay on CAMK1B it was 0%; in the assay with CAMK1D, 3%; in the assay with CAMK1G, 4%; in the assay with CAMK1, 0%; in the assay with CAMK2A, 0%. Further, the “%Inh” value is reported as 0% with CAMK2B and 12% in the assay on CAMK2D.

The values are drawn from PMC5540273 (PLoS ONE, 2017).
